Results taken from PubChem BioAssay (NCATS).
Values without a mark were called inactive. Records with an inconclusive call do not appear. Calls of active or inactive are those of the source. Unless noted, calls come from the whole dose curve; as a rule, active = well fitted curve in the direction sought with a large enough effect; inconclusive = small, poorly fitted or top-dose-only effect, or another doubt; inactive = no such curve, though single readings can be large; an effect the other way counts as inactive or inconclusive.

Key:
[1] = biological target: Cytochrome P450 1A2 (Homo sapiens) (UniProt P05177); assay: p450-cyp1a2 (AID 410; calls by dose curve; note: potency is the fitted concentration of half-maximal effect)
Chain of Cytochrome P450 1A2 (Homo sapiens) (P05177 whole entry, looked up): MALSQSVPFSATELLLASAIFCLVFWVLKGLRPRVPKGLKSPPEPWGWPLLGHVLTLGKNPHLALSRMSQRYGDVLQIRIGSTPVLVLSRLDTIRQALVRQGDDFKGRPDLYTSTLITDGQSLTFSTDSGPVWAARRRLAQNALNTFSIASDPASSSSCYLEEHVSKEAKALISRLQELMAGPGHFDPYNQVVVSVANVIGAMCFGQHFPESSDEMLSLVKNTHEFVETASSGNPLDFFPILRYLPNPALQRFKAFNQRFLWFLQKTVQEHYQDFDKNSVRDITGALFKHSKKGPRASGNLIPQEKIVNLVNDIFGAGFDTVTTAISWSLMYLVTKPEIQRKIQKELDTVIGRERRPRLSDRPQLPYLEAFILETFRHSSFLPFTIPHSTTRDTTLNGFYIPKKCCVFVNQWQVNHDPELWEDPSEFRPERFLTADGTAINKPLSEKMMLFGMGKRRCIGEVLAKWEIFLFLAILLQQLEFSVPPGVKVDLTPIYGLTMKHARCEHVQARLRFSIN
In short: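 Luminescent demethylation readout: Luciferin-ME (100uM, equal to Km) turned over by 20nM CYP1A2 for 60 min at room temperature after NADPH regeneration addition, following 10 min compound preincubation. Normalization used 57 uM furafylline as full inhibition.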

[2] = biological target: Glucocorticoid receptor (Homo sapiens) (UniProt P04150); assay: GR-GFP Redistribution (AID 450;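 active = compounds whose dose series gives a full or clear partial fitted curve of increased nuclear translocation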; note: potency is the fitted concentration of half-maximal effect)
Chain of Glucocorticoid receptor (Homo sapiens) (P04150 whole entry, looked up, the tested form may be a part): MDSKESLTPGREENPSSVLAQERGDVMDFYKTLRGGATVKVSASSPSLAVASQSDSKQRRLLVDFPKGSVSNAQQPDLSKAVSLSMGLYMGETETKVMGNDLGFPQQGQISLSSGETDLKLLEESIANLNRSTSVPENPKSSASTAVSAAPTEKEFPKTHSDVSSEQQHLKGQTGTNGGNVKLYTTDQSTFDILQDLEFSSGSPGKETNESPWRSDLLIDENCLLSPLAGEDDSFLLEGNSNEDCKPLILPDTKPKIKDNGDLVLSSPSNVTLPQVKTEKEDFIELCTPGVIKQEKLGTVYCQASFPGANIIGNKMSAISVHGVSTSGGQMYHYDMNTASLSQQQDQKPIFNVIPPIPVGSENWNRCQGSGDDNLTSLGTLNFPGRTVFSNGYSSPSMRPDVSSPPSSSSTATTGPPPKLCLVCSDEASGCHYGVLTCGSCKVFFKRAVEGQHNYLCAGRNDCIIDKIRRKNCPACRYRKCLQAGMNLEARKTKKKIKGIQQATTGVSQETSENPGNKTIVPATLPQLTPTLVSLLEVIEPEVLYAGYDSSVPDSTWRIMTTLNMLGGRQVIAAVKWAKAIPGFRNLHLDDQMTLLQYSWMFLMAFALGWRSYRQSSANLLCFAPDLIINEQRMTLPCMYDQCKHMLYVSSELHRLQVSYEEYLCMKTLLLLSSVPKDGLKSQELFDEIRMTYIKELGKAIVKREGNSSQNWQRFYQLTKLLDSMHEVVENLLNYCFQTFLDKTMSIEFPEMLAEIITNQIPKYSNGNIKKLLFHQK

[3] = biological target: Glucocorticoid receptor (Homo sapiens) (UniProt P04150); assay: GR-EFC Redistribution (AID 451; calls by dose curve; note: potency is the fitted concentration of half-maximal effect); conditions: CHO-K1 GR-EFC translocation, beta-gal luminescence, 2 h
In short: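 CHO-K1 cells expressing nuclear EA and GR-ED fragments of b-gal; compounds titrated up to 46 uM final, 2 h at 37 C. GR nuclear translocation read as complemented b-gal luminescence after 1 h RT detection.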

[4] = biological target: Mitogen-activated protein kinase 10 (Mus musculus) (UniProt Q61831); assay: JNK3 AlphaScreen Assay (AID 530; active = well fitted curve in either direction with a large enough effect, not every such curve was filed as active;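 note: kinase came from lysate of stimulated human HepG2 cells; signal reports phosphorylation of biotinylated GST-cJun 1-79 at Ser73 with 10 µM ATP; series mostly up to about 57 µM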)
In short: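 Activity was read by AlphaScreen after JNK3-containing HepG2 lysate (cytokine pre-activated) phosphorylated biotinylated GST-cJun with 10 uM ATP at room temperature. Phospho-Ser73 cJun antibody with Protein-A acceptor beads provided detection.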

[5] = biological target: Cytochrome P450 2C9 (Homo sapiens) (UniProt P11712); assay: qHTS Assay for Inhibitors and Substrates of Cytochrome P450 2C9 (AID 883); note: nearly all actives have a fitted effect of over 60% in size; note: potency is the fitted concentration of half-maximal effect
Chain of Cytochrome P450 2C9 (Homo sapiens) (P11712 whole entry, looked up): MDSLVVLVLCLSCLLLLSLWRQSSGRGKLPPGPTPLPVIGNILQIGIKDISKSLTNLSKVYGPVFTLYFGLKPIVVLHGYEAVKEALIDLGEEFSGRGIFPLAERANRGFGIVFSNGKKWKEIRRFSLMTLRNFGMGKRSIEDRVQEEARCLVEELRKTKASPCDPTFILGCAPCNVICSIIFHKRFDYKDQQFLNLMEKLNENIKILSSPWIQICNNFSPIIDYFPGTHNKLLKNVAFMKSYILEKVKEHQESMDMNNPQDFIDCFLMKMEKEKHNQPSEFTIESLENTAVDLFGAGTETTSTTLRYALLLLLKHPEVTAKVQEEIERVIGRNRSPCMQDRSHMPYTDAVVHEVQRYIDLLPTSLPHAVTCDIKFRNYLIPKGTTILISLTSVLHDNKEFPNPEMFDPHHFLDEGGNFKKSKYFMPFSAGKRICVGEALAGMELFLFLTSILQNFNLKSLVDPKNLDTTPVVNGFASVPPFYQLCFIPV
In short: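 Signal: luciferase luminescence reporting luciferin produced by CYP2C9. Conditions: 10nM enzyme, Luciferin-H 100uM at KM, 25mM KPO4, 37C, 60 min NADPH-driven reaction. Reference: 57uM sulphaphenazole as 100% inhibition.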

[6] = biological target: Cytochrome P450 2D6 (Homo sapiens) (UniProt P10635); assay: qHTS Assay for Inhibitors and Substrates of Cytochrome P450 2D6 (AID 891); note: nearly all actives have a fitted effect of over 60% in size; note: potency is the fitted concentration of half-maximal effect
Chain of Cytochrome P450 2D6 (Homo sapiens) (P10635 whole entry, looked up): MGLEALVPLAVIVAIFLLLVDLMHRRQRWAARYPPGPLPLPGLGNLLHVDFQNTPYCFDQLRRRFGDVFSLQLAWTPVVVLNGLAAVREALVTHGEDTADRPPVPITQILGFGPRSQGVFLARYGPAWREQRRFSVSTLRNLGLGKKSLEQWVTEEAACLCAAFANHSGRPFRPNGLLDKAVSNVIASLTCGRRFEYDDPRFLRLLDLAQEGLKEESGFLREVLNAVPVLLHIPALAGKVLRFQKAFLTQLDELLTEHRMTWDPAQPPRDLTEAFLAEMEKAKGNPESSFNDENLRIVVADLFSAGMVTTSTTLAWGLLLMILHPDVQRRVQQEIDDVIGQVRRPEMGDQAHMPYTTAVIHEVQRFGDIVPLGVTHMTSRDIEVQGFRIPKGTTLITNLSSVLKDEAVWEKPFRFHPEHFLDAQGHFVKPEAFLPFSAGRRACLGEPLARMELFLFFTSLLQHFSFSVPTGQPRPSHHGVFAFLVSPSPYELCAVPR
In short: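 Luminescent read-out of luciferin formed by 5 nM human CYP2D6 demethylating 30 uM Luciferin-ME EGE (Km level) over 60 min at room temperature after NADPH regeneration addition. Data normalized to full inhibition by 1.43 uM quinidine.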

[7] = biological target: Cytochrome P450 2C19 (Homo sapiens) (UniProt P33261); assay: qHTS Assay for Inhibitors and Substrates of Cytochrome P450 2C19 (AID 899); note: nearly all actives have a fitted effect of over 60% in size; note: potency is the fitted concentration of half-maximal effect
Chain of Cytochrome P450 2C19 (Homo sapiens) (P33261 whole entry, looked up): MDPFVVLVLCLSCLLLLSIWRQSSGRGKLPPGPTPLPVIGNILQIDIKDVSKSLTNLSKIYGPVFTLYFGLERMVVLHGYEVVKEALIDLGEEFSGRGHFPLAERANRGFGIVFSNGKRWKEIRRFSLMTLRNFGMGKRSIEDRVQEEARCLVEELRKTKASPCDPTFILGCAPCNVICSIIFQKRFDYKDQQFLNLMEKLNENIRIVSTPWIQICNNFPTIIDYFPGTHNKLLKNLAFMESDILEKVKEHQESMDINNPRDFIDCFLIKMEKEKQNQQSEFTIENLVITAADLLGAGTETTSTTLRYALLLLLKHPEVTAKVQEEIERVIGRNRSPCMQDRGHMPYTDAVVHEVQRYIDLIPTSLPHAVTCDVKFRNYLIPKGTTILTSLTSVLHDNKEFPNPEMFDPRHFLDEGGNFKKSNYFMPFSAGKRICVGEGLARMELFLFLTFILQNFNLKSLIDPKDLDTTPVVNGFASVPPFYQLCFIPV
In short: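 Signal comes from luciferase acting on luciferin released by CYP2C19-mediated hydroxylation of Luciferin-H EGE, 10uM (KM). Assay mix: 5nM enzyme, 50mM KPO4; 60 min at 37C with NADPH regeneration. Data normalized against 57uM ketoconazole.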

[8] = biological target: 3',5'-cyclic-AMP phosphodiesterase 4B (Homo sapiens) (UniProt Q07343); assay: qHTS Assay for Inhibitors of PDE-IV (AID 607; active = well fitted activation curve with a large enough effect in the main read-out, with a control signal flat, not every such curve was filed as active)
Chain of 3',5'-cyclic-AMP phosphodiesterase 4B (Homo sapiens) (Q07343 whole entry, looked up): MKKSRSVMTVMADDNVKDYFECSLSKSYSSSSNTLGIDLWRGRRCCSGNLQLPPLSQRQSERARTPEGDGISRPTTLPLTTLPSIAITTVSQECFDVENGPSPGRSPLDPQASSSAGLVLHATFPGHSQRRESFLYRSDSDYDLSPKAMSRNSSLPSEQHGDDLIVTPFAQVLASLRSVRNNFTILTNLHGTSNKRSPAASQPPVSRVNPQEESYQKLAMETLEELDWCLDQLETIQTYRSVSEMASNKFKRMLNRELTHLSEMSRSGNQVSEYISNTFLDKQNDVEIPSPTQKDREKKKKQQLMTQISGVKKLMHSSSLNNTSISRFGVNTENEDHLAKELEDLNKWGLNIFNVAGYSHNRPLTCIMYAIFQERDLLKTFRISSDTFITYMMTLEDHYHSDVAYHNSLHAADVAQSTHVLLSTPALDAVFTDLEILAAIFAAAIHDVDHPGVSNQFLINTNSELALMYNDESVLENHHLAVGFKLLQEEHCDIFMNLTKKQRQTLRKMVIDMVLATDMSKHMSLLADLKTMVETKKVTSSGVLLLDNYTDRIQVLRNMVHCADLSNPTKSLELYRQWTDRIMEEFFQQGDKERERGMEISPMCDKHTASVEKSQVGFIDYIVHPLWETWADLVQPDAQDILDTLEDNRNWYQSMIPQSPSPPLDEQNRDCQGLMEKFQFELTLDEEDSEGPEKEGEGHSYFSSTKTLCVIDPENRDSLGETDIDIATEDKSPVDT
In short: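 HEK293 ACTOne cells with CNG channel (1000/well), endogenous PDE4; membrane potential dye, compounds up to 22.9 uM final. Fluorescence Ex 535/Em 590; RO 20-1724 (100 uM final) as reference.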

[9] = biological target: Cytochrome P450 3A4 (Homo sapiens) (UniProt P08684); assay: qHTS Assay for Inhibitors and Substrates of Cytochrome P450 3A4 (AID 884); note: potency is the fitted concentration of half-maximal effect; nearly all actives have a fitted effect of over 50% in size
Chain of Cytochrome P450 3A4 (Homo sapiens) (P08684 whole entry, looked up): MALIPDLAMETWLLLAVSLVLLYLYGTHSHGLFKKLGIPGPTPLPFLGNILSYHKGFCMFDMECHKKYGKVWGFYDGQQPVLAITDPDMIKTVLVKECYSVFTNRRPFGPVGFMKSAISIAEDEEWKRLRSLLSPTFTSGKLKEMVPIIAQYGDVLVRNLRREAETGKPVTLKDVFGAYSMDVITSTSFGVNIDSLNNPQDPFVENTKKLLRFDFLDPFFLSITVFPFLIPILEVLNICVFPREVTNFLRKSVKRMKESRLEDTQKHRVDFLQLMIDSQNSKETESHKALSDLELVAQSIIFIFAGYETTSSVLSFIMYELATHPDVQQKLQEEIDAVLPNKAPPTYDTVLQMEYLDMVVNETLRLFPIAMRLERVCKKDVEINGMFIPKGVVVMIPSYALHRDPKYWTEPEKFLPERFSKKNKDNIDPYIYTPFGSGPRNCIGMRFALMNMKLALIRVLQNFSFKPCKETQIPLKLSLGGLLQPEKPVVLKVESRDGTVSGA
In short: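 Luminescent readout of luciferin produced by CYP3A4 (20 nM) dealkylation of Luciferin-PPXE, 25 uM (its KM). NADPH-driven reaction ran 60 min at RT after 10 min compound preincubation; data scaled to 57 uM ketoconazole as 100% inhibition.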

[10] = biological target: Cytochrome P450 3A4 (Homo sapiens) (UniProt P08684); assay: qHTS Assay for Activators of Cytochrome P450 3A4 (AID 885); note: nearly all actives have a fitted effect of over 65% in size
In short: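 Human CYP3A4 dealkylates Luciferin-PPXE to luciferin, which luciferase detection converts to light. Substrate was at its KM (25uM), buffer 200mM KPO4, reaction 60 min at RT.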

[11] = biological target: DNA dC->dU-editing enzyme APOBEC-3G (Homo sapiens) (UniProt Q9HC16); assay: qHTS for inhibitors of Vif-A3G interactions: Validation (AID 588379)
Chain of DNA dC->dU-editing enzyme APOBEC-3G (Homo sapiens) (Q9HC16 whole entry, looked up): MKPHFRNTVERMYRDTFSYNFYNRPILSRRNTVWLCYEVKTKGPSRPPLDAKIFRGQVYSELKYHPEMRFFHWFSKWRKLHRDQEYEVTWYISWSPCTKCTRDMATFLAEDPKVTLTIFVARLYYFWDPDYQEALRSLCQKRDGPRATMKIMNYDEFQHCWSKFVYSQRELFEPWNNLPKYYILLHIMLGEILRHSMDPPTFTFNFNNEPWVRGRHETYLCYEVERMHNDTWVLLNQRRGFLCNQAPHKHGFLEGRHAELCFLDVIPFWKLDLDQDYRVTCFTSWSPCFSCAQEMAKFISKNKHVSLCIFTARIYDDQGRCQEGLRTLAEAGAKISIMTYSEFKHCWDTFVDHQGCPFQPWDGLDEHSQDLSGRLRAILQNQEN
In short: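 Yellow fluorescence (Ex 488, Em 500-530) of Vif-coexpressing HeLa A3G-eYFP cells, scanned by Acumen cytometer, reports blocked A3G degradation. Cells plated at 700/well overnight at 37 deg C before compound addition, then a further overnight compound incubation at 37 deg C.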

Row | Compound | Potency [1] | Potency [2] | Potency [3] | Potency [4] | Potency [5] | Potency [6] | Potency [7] | Potency [8] | Potency [9] | Potency [10] | outcome [11]
1 | C=C1CC[C@@H]2O[C@]2(C)CC[C@@H]2[C@H]1CC2(C)C | 15.8 µM (active) | > 46 µM | > 46 µM | inactive | 25.1 µM (active) | inactive | – | – | – | – | –
2 | C/C(=C\COc1cc(=O)[nH]c2ccccc12)CC[C@@H](O)C(C)(C)O | 20 µM (active) | > 46 µM | – | inactive | inactive | inactive | – | – | – | – | –
3 | CC1(C)CC[C@]2(C(=O)O)CC[C@]3(C)C(=CC[C@@H]4[C@@]5(C)CC[C@H](O)C(C)(C)[C@@H]5CC[C@@]43C)[C@@H]2C1 | inactive | > 46 µM | > 46 µM | inactive | inactive | inactive | inactive | – | – | – | –
4 | COc1ccc(-c2coc3cc(O[C@@H]4O[C@@H](CO)[C@@H](O)[C@@H](O)[C@H]4O)cc(O)c3c2=O)cc1 | inactive | > 46 µM | > 46 µM | inactive | inactive | inactive | inactive | – | – | – | –
5 | O=c1cc(-c2ccc(O)c(O)c2)oc2cccc(O)c12 | 0.158 µM (active) | > 46 µM | > 46 µM | – | – | inactive | – | inactive | 15.8 µM (active) | inactive | inactive
6 | COc1ccc2oc(-c3ccc(O)cc3)cc(=O)c2c1 | 0.316 µM (active) | > 46 µM | > 46 µM | – | 2.51 µM (active) | 25.1 µM (active) | – | inactive | 3.98 µM (active) | inactive | inactive
7 | CCCCCCCCCCCCCCCCOC[C@@H](COCC(F)(F)F)OP(=O)(O)OCO | inactive | > 46 µM | > 46 µM | inactive | – | inactive | – | inactive | – | – | –
8 | CC(C)C[C@H](NC(=O)[C@@H](NC(=O)N[C@@H](Cc1ccccc1)C(=O)O)[C@H]1CCN=C(N)N1)C(=O)N[C@H](C=O)Cc1ccccc1 | inactive | > 46 µM | > 46 µM | inactive | inactive | inactive | – | – | – | – | –
9 | CC1(C)CCC[C@@]2(C)[C@@H]1CC[C@]1(C)OC(=O)C[C@@H]21 | inactive | > 46 µM | > 46 µM | inactive | – | inactive | – | – | – | – | –
10 | COc1ccc2c(c1)[C@]1(C)CCC[C@](C)(CO)[C@@H]1CC2 | 15.8 µM (active) | > 46 µM | > 46 µM | inactive | 7.94 µM (active) | inactive | 3.16 µM (active) | – | – | – | –
11 | C=C(CO)[C@H]1Cc2c(ccc3c2O[C@H]2COc4cc(OC)c(OC)cc4[C@@H]2C3=O)O1 | inactive | > 46 µM | > 46 µM | inactive | – | inactive | – | inactive | – | – | –
12 | COc1ccc([C@@H]2OC[C@]3(COC(C)=O)[C@H](C)C=C(C)[C@@H]2[C@H]3C)cc1 | 15.8 µM (active) | > 46 µM | > 46 µM | – | – | inactive | 6.31 µM (active) | – | – | – | –
13 | CC(=O)[C@@H]1[C@H]2[C@@H](C(=O)[C@H]3OC[C@H]2O3)[C@@H]2C=Cc3ccccc3N12 | 31.6 µM (active) | > 46 µM | > 46 µM | – | – | – | 5.01 µM (active) | inactive | – | – | –
14 | O=c1cc(-c2ccccc2O)oc2c(O)c(O)ccc12 | 2.51 µM (active) | > 46 µM | > 46 µM | – | 1.26 µM (active) | 15.8 µM (active) | 1.26 µM (active) | inactive | – | inactive | inactive
15 | O=c1c(O)c(-c2cccc(O)c2)oc2ccccc12 | 0.501 µM (active) | > 46 µM | > 46 µM | – | 15.8 µM (active) | – | 25.1 µM (active) | – | 15.8 µM (active) | inactive | inactive
16 | COc1ccccc1C[C@@H](Cc1nc2ccccc2[nH]1)c1nc2ccccc2[nH]1 | 10 µM (active) | > 46 µM | > 46 µM | inactive | 12.6 µM (active) | 0.01 µM (active) | 1.58 µM (active) | – | – | – | –
17 | Cc1c(-c2ccccc2)oc2cc(O)ccc2c1=O | 0.251 µM (active) | > 46 µM | > 46 µM | – | 2.51 µM (active) | inactive | 0.126 µM (active) | – | 15.8 µM (active) | inactive | inactive
18 | CC(=O)[C@H]1[C@H]2[C@H](C(=O)[C@@H]3OC[C@H]2O3)[C@@H]2c3ccccc3C=CN12 | 31.6 µM (active) | > 46 µM | > 46 µM | – | – | inactive | – | inactive | – | – | –
19 | O=C(/C=C\c1ccc(O)c(O)c1)O[C@H]1C[C@@](O)(C(=O)O)C[C@H](O)[C@@H]1O | inactive | > 46 µM | > 46 µM | – | inactive | inactive | inactive | – | – | – | –
20 | COc1cc2oc(-c3ccccc3)cc(=O)c2cc1OC | 0.2 µM (active) | > 46 µM | > 46 µM | – | – | inactive | – | inactive | 15.8 µM (active) | inactive | inactive
